Bioassay records deposited in PubChem BioAssay by several laboratories.
Mtb FBA inh – inhibits M. tuberculosis FBA enzyme. P9WQA3. 2.3% of 360,000 active. inhibition, % at 1 µM. AID 588726. purified M. tuberculosis FBA, fluorescence read-out; in the data active means inhibition above about 27%
Target sequence (P9WQA3 whole entry, looked up): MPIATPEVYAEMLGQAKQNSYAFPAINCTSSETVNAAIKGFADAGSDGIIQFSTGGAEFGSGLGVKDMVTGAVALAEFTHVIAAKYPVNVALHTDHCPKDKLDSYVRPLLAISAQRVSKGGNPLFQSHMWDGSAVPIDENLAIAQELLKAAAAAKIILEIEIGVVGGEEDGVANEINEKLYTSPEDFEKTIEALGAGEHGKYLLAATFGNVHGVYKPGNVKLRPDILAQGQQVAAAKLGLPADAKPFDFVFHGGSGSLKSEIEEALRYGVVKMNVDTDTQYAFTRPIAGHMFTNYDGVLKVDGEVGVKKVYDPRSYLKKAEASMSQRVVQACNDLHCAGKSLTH
Mtb UGM inh – blocks M. tuberculosis UGM enzyme. purified UGM, fluorescence polarization probe displacement. P9WIQ1. AID 504406. 0.06% of 320,000 active. inhibition, % at 10 µM; in the data active means inhibition above about 10%, passing the limit was not always enough
BH1578 lux ind – inducers of Vibrio cholerae quorum light production without autoinducers; activation, % at 18.7 µM; V. cholerae BH1578 lux reporter, luminescence, 6 h; 0.16% of 350,000 active; in the data active means activation mostly above about 9.7%, no sharp cut-off
GDH-TPI inh – counter-screen for M. tuberculosis FBA inhibitors: GDH-TPI coupled enzymes; GDH-TPI coupled enzyme counterscreen, NADH absorbance; inhibition, % at 4.8 µM; 1.2% of 360,000 active; AID 588335; in the data active means inhibition above about 30%
Rv3671c protease – inhibits the M. tuberculosis serine protease Rv3671c; inhibition, % at 5.96 µM; 0.048% of 320,000 active; P9WHR9; AID 2606; in the data active means inhibition above about 38%;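 further: extracellular domain of Rv3671c used as enzyme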
RecA intein inh – Mtb RecA intein splicing inhibition | P9WHJ3 | cell-free RecA intein splicing, fluorescence | 0.75% of 290,000 active | inhibition, % (concentration not given with the values); in the data active means inhibition above about 30%
GFP chromo cs – counter-screen: blocks GFP chromophore formation; shares compounds with RecA intein inh; cell-free GFP chromophore formation, fluorescence; EC50, µM; 83% of 2,100 active; AID 434968; call rule not given here
Of the large screens only hits and unclear results are named; the others gave an inactive call (follow-up assays come after a bar, where shown). A selection: hits, their analogues and other compounds. The true share with any hit is near 4.1%.

Cc1ccc2nc(/C(C#N)=C\c3ccc([N+](=O)[O-])o3)[nH]c2c1	RecA intein inh 34.1 | GFP chromo cs 8.37
COc1ccc2nc(/C(C#N)=C\c3ccc(C(=O)O)cc3)[nH]c2c1	none
CC1(C)C(=O)Nc2ccccc2N1C(=O)COC(=O)c1cccnc1	none (no result: RecA intein inh)
COc1ccccc1N=Cc1c(C)c(C#N)c2[nH]c3ccccc3n2c1=O	none
Cc1nc2ccccc2c2c1C(=O)N(Cc1cccnc1)C2=O	RecA intein inh 54 | GFP chromo cs 0.81
CC(=O)OC1c2c(ccc3ccc(=O)oc23)OC(C)(C)C1OC(=O)CC(C)C (configuration not stated)	none
CC(C)(C)c1c(Cl)c(O)c(-c2ccccc2)c(=O)n1-c1ccccc1	RecA intein inh 31 (no result: Mtb UGM inh, Rv3671c protease) | GFP chromo cs inactive
COc1ccc(-c2cc(=O)n(CCC#N)[nH]2)cc1	RecA intein inh 97 | GFP chromo cs 2
Cc1ccc(-c2[nH]nc3c2C(c2ccsc2)C(C#N)=C(N)O3)cc1 (configuration not stated)	RecA intein inh 65 | GFP chromo cs 1.8
CCc1ccc(N(CC(=O)N2CCN(Cc3ccccc3)CC2)S(C)(=O)=O)cc1	none (no result: Rv3671c protease)
CCc1nnc(NC(=O)c2nc(S(=O)(=O)Cc3cccc(C)c3)ncc2Cl)s1	RecA intein inh 74.9 | GFP chromo cs 15.6
CC(C)Nc1ccc(Nc2ccccc2)cc1	RecA intein inh 36.2 | GFP chromo cs inactive
O=c1cc(C23CC4CC(CC(C4)C2)C3)[nH][nH]1	RecA intein inh 91 | GFP chromo cs 10
O=C(c1ccc2c(=O)n3c(nc2c1)CCCCC3)N1CCc2ccccc21	none
O=C(O)c1cccc(Nc2cc(Cl)c3nonc3c2[N+](=O)[O-])c1	RecA intein inh 88 | GFP chromo cs 4.8
CCN1CCN(c2ccc(S(=O)(=O)N3CCOCC3)cc2NC(=O)C2CCC(C(C)(C)C)CC2)CC1 (configuration not stated)	none (no result: Mtb UGM inh, Rv3671c protease, RecA intein inh)
O=C(C(Cl)Cl)N1c2ccccc2OCC1c1ccccc1 (configuration not stated)	RecA intein inh 72 | GFP chromo cs 35
Cc1cc(-c2cc(NC=O)c3ncc(-c4cccc(C(=O)NCCN(C)C)c4)n3c2)cc(C)c1O	none (no result: Mtb UGM inh, Rv3671c protease, RecA intein inh)
CC(=O)N1c2ccc(S(=O)(=O)N(C)CC(=O)NC(C)c3ccccc3)cc2CC1C (configuration not stated)	none
c1ccc2oc(-c3ccc(Nc4nc(N5CCOCC5)nc(N5CCOCC5)n4)cc3)nc2c1	none (no result: Mtb UGM inh, Rv3671c protease, RecA intein inh)
Cn1cccc1CC(=O)N/N=C/c1cccc2ccccc12	none
O=C(CCl)Nc1cc(-c2ccccc2)nn1-c1ccccc1	RecA intein inh 62.1 | GFP chromo cs 39.8
Clc1ccc(Sc2oc(/C=N/n3cnnc3)cc2Br)cc1	RecA intein inh 62.5 | GFP chromo cs 22.4
Cc1ccc(NC(=S)N2CCN(c3ccccn3)CC2)cc1C	none
Clc1ccc(-c2nnc(Sc3nc4ccccc4o3)c3ccccc23)cc1	RecA intein inh 57 | GFP chromo cs 0.62
CCOc1ccc(Cl)cc1C(c1c(C)[nH][nH]c1=O)c1c(C)[nH][nH]c1=O	RecA intein inh 97 (no result: Rv3671c protease) | GFP chromo cs 0.92
CC(=O)N1C(=O)C2(C(C#N)=C(N)Oc3c2c(C)nn3-c2ccccc2)c2ccccc21 (configuration not stated)	RecA intein inh 54.7 | GFP chromo cs 5.81
CCCCN1CC(N2CCCCC2)CS1(=O)=O (configuration not stated)	none (no result: Mtb UGM inh, BH1578 lux ind, GDH-TPI inh, Rv3671c protease, RecA intein inh)
COc1cccc(CCNC(=O)C2CCC(=O)N(C3CC3)C2)c1OC (configuration not stated)	none (no result: Mtb UGM inh, Rv3671c protease)
COc1ccc(N(C(=O)CCl)C(C(=O)NCCc2ccccc2)c2cccs2)cc1 (configuration not stated)	RecA intein inh 75.8 | GFP chromo cs 1.71
CCn1c2ccccc2c2cc(C3C(C#N)=C(N)Oc4n[nH]c(COC)c43)ccc21 (configuration not stated)	RecA intein inh 77 | GFP chromo cs 10
CCOc1cccc2cc(C(=O)NCc3ccccc3)c(=N)oc12	none
O=C(c1ccccc1)c1ncc[nH]1	none
Cc1ccc(C(=O)NC2CC3CCC(C2)N3C)cc1 (configuration not stated)	none (no result: RecA intein inh)
COc1ccc(NC(=O)Nc2ccc(O)c3ccccc23)cc1	RecA intein inh 67 (no result: Mtb FBA inh, BH1578 lux ind, GDH-TPI inh) | GFP chromo cs 4.3
CN1CCN(Cc2c(O)ccc3c(-c4ccccc4)cc(=O)oc23)CC1	none
N#Cc1cc(-c2ccccc2)nc(Oc2ccccc2)n1	RecA intein inh 60 | GFP chromo cs 33
O=C1CCCC2=C1C1(O)C(=O)c3ccccc3C1(O)O2 (configuration not stated)	RecA intein inh 89 | GFP chromo cs 10
Cc1cc(N/N=C/c2ccc(O)c(C)c2O)nc(-c2ccccc2O)n1	GDH-TPI inh 32, RecA intein inh 47 | GFP chromo cs inactive
COc1ccc(C(=O)Nc2ccc(O)c3ccccc23)cc1	RecA intein inh 98 | GFP chromo cs 0.22
CC(=O)N1CCC2(CC1)C(C#N)=C(N)Oc1n[nH]c(CSc3ccc(C)cc3)c12	RecA intein inh 74.2 | GFP chromo cs 23.4
CC(C)C[C@@H](CO)N1CCN(Cc2cccnc2)CCC1=O	none
N#C/C(=C/c1cn(-c2ccccc2)nc1-c1cccc(S(=O)(=O)N2CCOCC2)c1)C(=O)NCc1ccco1	none
NC(=O)c1ccc(-c2nnn(CC(=O)N(C3CCCC3)C3CCS(=O)(=O)C3)n2)cc1 (configuration not stated)	none (no result: RecA intein inh)
CCCCCc1c2c(cc(O)c1C(=O)O)OC(=O)c1c(cc(OC)cc1C(=O)CCCC)O2	RecA intein inh 31 | GFP chromo cs 12
Cc1nn(-c2ccccc2)c(Cl)c1C1C(C#N)=C(N)Oc2c1c(C)nn2-c1ccccc1 (configuration not stated)	none
CSc1nc(C(=O)N2CCCC(N3CCN(c4ccccc4C)CC3)C2)cs1 (configuration not stated)	none (no result: RecA intein inh)
O=C1c2ccccc2C(=O)c2c1oc(C(F)(F)F)c2C(=O)c1ccccc1	RecA intein inh 39 | GFP chromo cs inactive
c1ccc2c(c1)[nH]c1c(N3CCOCC3)ncnc12	none
COc1cc(-c2nc3ccccn3c2NCC2CCCO2)ccc1O (configuration not stated)	none
Cc1cccc(NC(=O)CSc2c3c(nc4ccccc24)CCC3)n1	none
CC(=O)Oc1ccc2c(=O)oc(-c3ccccc3C)nc2c1	RecA intein inh 33 | GFP chromo cs inactive
Cc1cc(C)cc(NC(=O)COc2ccc3c(C)c(Cc4ccccc4)c(=O)oc3c2)c1	none (no result: Mtb FBA inh, BH1578 lux ind, GDH-TPI inh)
CCCCCCCCCCOC(=O)Cn1c(COc2cccc(C)c2)[n+](C)c2ccccc21	RecA intein inh 55 | GFP chromo cs 9.4
